Assay outcomes deposited in PubChem BioAssay by National Center for Advancing Translational Sciences (NCATS).
The sample as a whole holds a higher share of hits than the screen did.
TDP-43 rescue: qHTS of TDP-43 Inhibitors: NCGC Sytravon Library Screen | 45,000 compounds, 0.45% hits | Potency, µM (top dose mostly 46.1 µM), hits mostly activators | yeast TDP-43 toxicity rescue, BacTiter-Glo growth, 24 h; active = well fitted activation curve with a large enough effect; note: 0% is about no effect; nearly all actives have a fitted effect of over 55% in size
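TDP-43-expressing yeast, pregrown in raffinose, seeded at OD600 0.02 in galactose medium with compound for 24 hr at 30 deg C. Growth read by BacTiter-Glo luminescence, so rescue of toxicity appears as activation.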
Starred values were filed as active, the others as inactive; i = inactive. Potency is the fitted concentration of half-maximal effect.

SMILES	TDP-43 rescue
COc1ccc(CC(=O)O/N=C(\N)c2cccc([N+](=O)[O-])c2)cc1	i
Cc1nc([N+](=O)[O-])c(C(=O)OCc2cccc(Br)c2)n1C	12.6µM*
COC(=O)COc1cccc(NC(=O)c2cccc(C)c2)c1	i
COCCn1c(-c2ccc(Cl)cc2Cl)nc2c(c(=O)c3ccccc3n2C)c1=O	i
CC(=O)NCCC(=O)N1CCCC(CNC(=O)c2ccc(-c3ccccc3)cc2)C1 (centres undefined)	i
Cc1ccc(N=c2c([N+](=O)[O-])nn(-c3ccc4c(c3)OCCO4)n2O)cc1F	i
O=C(CNCc1ccccn1)Nc1cc(C(F)(F)F)ccc1N1CCOCC1	i
COc1ccc(-c2csc(C(C)(O)c3cccc(F)c3)n2)cc1 (centres undefined)	14.1µM*
Cc1cccc(NC(=S)NCCCN2CCOCC2)c1	i
Cc1ccc(SCCC(=O)N/N=C/c2ccccc2O)cc1	i
CCOC(=O)C1(C)CCCN(C(=O)c2cccs2)C1 (centres undefined)	i
COc1ccc(-n2c(-c3ccc(Cl)cc3Cl)n[nH]c2=S)c(OC)c1	i
COc1ccc(N2CC(C(=O)Nc3ccccc3C(=O)NC3CC3)CC2=O)cc1 (centres undefined)	i
CN(Cc1ccccc1)C(=O)COC(=O)c1cc(NS(=O)(=O)c2cccs2)ccc1O	i
CSc1ccc(S(=O)(=O)N2CCC(C(=O)N3CCc4ccccc4C3)CC2)cc1	i
CCN1C(=O)C(=O)N(CC(=O)Nc2cccc(C(F)(F)F)c2)C1=O	i
COc1cc(/C=C/C(=O)O)ccc1OS(=O)(=O)c1ccc(C)cc1	i
Cc1ccc2c(c1)C(O)(CC(=O)/C=C/C=C/c1ccccc1)C(=O)N2 (centres undefined)	i
C/C(=N\NC(=O)CNC(=O)c1cccc(F)c1)c1ccc2ccccc2c1	i
O=C(Cc1c(Cl)cccc1Cl)Nc1cccnc1	i
COc1cc(/C=C/C(=O)c2ccc3c(c2)OCCO3)cc(Br)c1OCC(=O)N(C)C	15.8µM*
Cc1nc([N+](=O)[O-])c(C(=O)OCc2ccccc2)n1C	i
CC1(C(=O)NS(=O)(=O)Cc2ccccc2C(F)(F)F)CCN1C(=O)Cc1ccccc1 (centres undefined)	i
Cc1c(S(=O)(=O)N2CCCC(C(=O)O)C2)cnn1C (centres undefined)	i
O=c1[nH]cnc2scc(-c3ccc(Br)cc3)c12	i
SMILES	TDP-43 rescue
C=CCn1c(SCC(=O)Nc2nc3ccccc3s2)nc(O)c(CC)c1=O	i
COc1cc(C(=O)NC(=S)Nc2ccc(N3CCCC3)cc2)cc(OC)c1OC	i
N/C(=N\OC(=O)CCCOc1ccccc1)c1ccc([N+](=O)[O-])cc1	i
N#CCCn1cc(C(=O)Nc2ccc([N+](=O)[O-])cc2)c(-c2cccs2)n1	i
Fc1ccc(-c2csc3ncnc(Cl)c23)cc1	14.1µM*
COc1cc(F)ccc1-c1csc(C(NC(C)=O)c2ccc(F)c(F)c2)n1 (centres undefined)	i
O=C(COC(=O)c1cncc(Br)c1)NC1CCCCCC1	i
Cc1ccc(OCC(=O)O/N=C(\N)c2cccc([N+](=O)[O-])c2)cc1C	i
Cc1ccc(NC(=O)CCC(=O)N/N=C/c2cccnc2)cc1	i
O=C(CSc1nnc(NC(=O)c2ccc(F)cc2F)s1)NC1CC1	i
Clc1cccc(COn2c(-c3ccc(Cl)cc3Cl)nc3ncccc32)c1	25.1µM*
Cc1ccc(Nc2c3c(nc4nncn24)CCC3)cc1	12.6µM*
CCc1sc(C(=O)Nc2ccc3c(c2)OCO3)cc1C	i
COC(=O)N/N=C/c1ccccc1OCCOc1ccc(OC)cc1	i
COCCn1c(SCC#N)nnc1-c1ccc([N+](=O)[O-])cc1	i
COc1cccc(-c2nc3ccccc3s2)c1O	i
CCOC(=O)/C(=N\Nc1cc(Cl)ccc1Cl)N1CCN(CC)CC1	i
CC(C)Cc1ccc(C(C)C(N)=NCCc2ccccc2)cc1 (centres undefined)	i
COc1cc2c(cc1OC)C(c1ccccc1OC(C)C)CC(=O)N2 (centres undefined)	i
O=C(CN1CCN(Cc2ccccc2)CC1)NCc1ccccc1Cl	i
CC(=O)Nc1nc(C)c(C(C)C)s1	i
Cc1cc(C(=O)N/N=C/c2sc(N3CCOCC3)nc2-c2ccccc2)c(C)o1	i
CC1(C(=O)NS(=O)(=O)c2cccc(OC(F)F)c2)CCN1C(=O)C1CCCCC1 (centres undefined)	i
O=[N+]([O-])c1ccc(-c2nc(-c3cccs3)c(-c3cccs3)[nH]2)cc1	3.16µM*
NC(=S)N/N=C/c1ccc(C23CC4CC(CC(C4)C2)C3)cc1	7.94µM*
SMILES	TDP-43 rescue
Fc1ccccc1-n1ncc2c1ncn1nc(Cc3ccccc3)nc21	11.2µM*
O=C(Nc1ccc(C(=O)O)cc1)/C(=C/c1ccc2c(c1)OCO2)NC(=O)c1cccc(Br)c1	i
CC(C)NC(=O)c1cc(C2CCCCN2S(=O)(=O)c2cccs2)on1 (centres undefined)	i
CCN(CC)C(=O)c1ccc(COc2ccccc2Cl)o1	i
O=C(O)c1nn(CCOc2ccc(Cl)cc2Cl)c(=O)c2ccccc12	i
Cc1cc(C)c(S(=O)(=O)NCc2csc(-c3ccccc3)n2)c(C)c1	22.4µM*
O=C(O)c1nn(CCOc2cccc(Br)c2)c(=O)c2ccccc12	17.8µM*
Cc1ccc(-c2csc3ncnc(NS(=O)(=O)c4ccc(Cl)cc4)c23)cc1	i
CC(C)Oc1ccc(/C=N/NC(N)=S)cc1	12.6µM*
C[n+]1cccc2c(Br)ccc([O-])c21	i
Cc1cc2c(c(SCC(=O)NCc3ccccc3Cl)n1)C(=O)OC2	i
CCN(CC)S(=O)(=O)c1nnc(NC(=O)COc2ccccc2F)s1	i
Cc1ccc2c(c1)/C(=C/c1ccccc1)C(=O)N2	22.4µM*
Cc1ccc2nc(Nc3ccc(Br)cc3)nc(-c3ccccc3)c2c1	i
O=C(CSc1ccc([N+](=O)[O-])cn1)Nc1cc(C(F)(F)F)ccc1N1CCOCC1	12.6µM*
Cn1nnnc1SCC(=O)Nc1cc(C(F)(F)F)ccc1N1CCOCC1	i
O=C(NC1CCCC1)C(c1ccccn1)N(C(=O)c1csnn1)c1ccccc1Br (centres undefined)	i
Cc1ccc(CN2CCNC(=O)C2CC(=O)N(C)C2CCCCC2)cc1 (centres undefined)	i
CCOCCCNC(=O)c1ccc2c(c1)ncn2-c1cccc(C)c1	i
CC(CCc1ccccc1)NCC(O)COc1ccccc1 (centres undefined)	i
Cc1cccc(C)c1NC(=O)/C(C#N)=C/c1ccsc1	20µM*
O=C(CCCn1c(=O)c2cccn2c2ccccc21)Nc1cccc(Cl)c1	i
CCOC(=O)c1c(NC(C)=O)sc(/C(C)=N/Nc2ccc(C(=O)O)cc2)c1C	i
COC(=O)Cn1nc(C)c2c(C)n(-c3ccccc3)nc2c1=O	i
COc1ccc(CNC(=O)CCSCc2ccccc2Cl)c(OC)c1	14.1µM*
SMILES	TDP-43 rescue
COc1ccccc1N1CCN(c2c3c(nc4nncn24)CCC3)CC1	i
O=C(NCC1CCCCC1)c1cccc([N+](=O)[O-])c1	i
COCCNC(=O)C1(C)CCN(C(=O)C2(c3ccc(Cl)cc3)CCCC2)C1 (centres undefined)	i
COc1cc(C(=O)NCc2ccc(-c3nc4ccccc4s3)cc2)cc(OC)c1OC	i
O=C(CSc1ncn[nH]1)NCCc1ccc(Cl)cc1Cl	i
O=S(=O)(NCc1csc(-c2ccccc2)n1)c1cccc(F)c1	i
CC(=O)Nc1cccc(NC(=O)c2ccc(COc3ccccc3)cc2)c1	i
COc1cc(/C=C/C(=O)O)ccc1OCc1ccc([N+](=O)[O-])cc1	i
